SIRT5 inh = SIRT5 desuccinylase inhibitors, primary screen, biochemical, fluorescence imaging, single point, set 5 | Purified SirT5, succinyl-peptide AMC, trypsin-coupled fluorescence | hit rate 1.1% among 330,000 | inhibition, % at 15 µM | NAD-dependent protein deacylase sirtuin-5, mitochondrial (Homo sapiens), Q9NXA8; in the data active = inhibition above about 15%; inconclusive = no clear call, values can overlap the other calls
Target sequence (Q9NXA8 whole entry, looked up): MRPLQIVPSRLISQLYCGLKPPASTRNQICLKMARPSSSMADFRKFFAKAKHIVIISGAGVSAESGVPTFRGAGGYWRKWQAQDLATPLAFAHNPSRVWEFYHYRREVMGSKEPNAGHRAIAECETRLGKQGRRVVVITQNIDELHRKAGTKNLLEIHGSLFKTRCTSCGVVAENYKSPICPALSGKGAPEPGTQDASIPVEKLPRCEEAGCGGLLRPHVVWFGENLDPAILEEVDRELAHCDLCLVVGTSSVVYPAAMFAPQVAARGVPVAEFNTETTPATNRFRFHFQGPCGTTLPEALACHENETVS
ARNT TACC3 PPI = disruptors of ARNT/TACC3 protein interaction, primary screen, biochemical, AlphaScreen, single concentration; Transforming acidic coiled-coil-containing protein 3 (Homo sapiens), Q9Y6A5; hit rate 0.66% among 390,000; AID 623870, 2012; AlphaScreen His-ARNT PAS-B/GST-TACC3 binding, luminescence; TACC3 fragment carries E629A point mutation; inhibition, % at 9.99 µM;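 active = mean inhibition of replicates at least 50% and at least half of replicates each reaching 50%; inconclusive = half or more replicates reach 50% but mean below 50%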;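 also: 0% = complete ARNT plus TACC3 wells and 100% = ARNT alone without TACC3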
NSD2 inh = NSD2 histone methyltransferase inhibitors, primary screen, biochemical, AlphaScreen, single concentration, set 2; Histone-lysine N-methyltransferase NSD2 (Homo sapiens), O96028; hit rate 0.54% among 310,000; AID 743445, 2014; NSD2 peptide methylation, 120 min; inhibition, % at 12.5 µM; in the data active = inhibition above about 50%
Casp6 inh = human caspase-6 inhibitors, primary screen, biochemical, VEID-R110 fluorescence, single point, set 2 | purified caspase-6, Z-VEID-R110 cleavage fluorescence | inhibition, % at 12.5 µM | hit rate 0.53% among 350,000 | AID 686996, 2013;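 active = mean inhibition across replicates at least about 35%, with every replicate also reaching that limit, limit read from the data; inconclusive = only one of the two criteria met; inactive = neither criterion met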;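 also: 0% = median of neutral control wells and 100% = no fluorescence left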
Target sequence (P55212 24-179 limits assumed): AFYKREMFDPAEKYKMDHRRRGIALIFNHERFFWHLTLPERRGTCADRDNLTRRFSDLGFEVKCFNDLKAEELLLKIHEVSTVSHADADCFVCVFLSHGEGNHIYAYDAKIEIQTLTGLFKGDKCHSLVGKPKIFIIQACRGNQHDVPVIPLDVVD
Target sequence (P55212 194-293 limits assumed): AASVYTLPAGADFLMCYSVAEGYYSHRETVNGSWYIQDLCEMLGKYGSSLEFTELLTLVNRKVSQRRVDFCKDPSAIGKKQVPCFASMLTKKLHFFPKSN
PfHsp90 yeast 2 = growth inhibition of PfHsp90-expressing yeast, primary screen, antimalarial PfHsp90 inhibitor project, S. cerevisiae, BacTiter-Glo luminescence, single point, set 2; hit rate 0.32% among 310,000; inhibition, % at 9.4 µM; BacTiter-Glo ATP, 48 h; yeast lacking PDR1 and PDR3 efflux regulators;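 active = every replicate shows inhibition above about 80%, whatever the replicate mean, limit read from the data; inconclusive = mean inhibition reaches the set limit but some replicate falls short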;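 also: 0% = DMSO neutral controls and 100% = 20 µM radicicol positive controls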
An asterisk follows results filed as active; ? = inconclusive; . = no result given; + = active, no number. Only some compounds are listed: those with a hit (about 2.1% of all), similar ones and a draw of the others.

SMILES	SIRT5 inh	ARNT TACC3 PPI	NSD2 inh	Casp6 inh	PfHsp90 yeast 2
CCCN1C[C@H](C)[C@H](OC)CN(C)C(=O)c2cc(NC(=O)c3ccc(F)cc3)ccc2OC[C@H]1C	16*	-6	.	0	.
CCSc1nccc(-c2nn(-c3ccc(C)cc3)ccc2=O)n1	.	24	0	.	-5
CC(C)(C)Nc1nc(C(N)=O)nc(N2CCOCC2)n1	.	22	-1	.	.
Cc1noc(C)c1NC(=O)Nc1ccc2c(c1)C(=O)N([C@@H](C)CO)C[C@@H](C)[C@@H](CN(C)S(=O)(=O)c1cn(C)cn1)OCCCC[C@@H](C)O2	17*	-3	.	-3	.
Cc1noc(C)c1NC(=O)Nc1ccc2c(c1)C(=O)N([C@@H](C)CO)C[C@H](C)[C@H](CN(C)C)OCCCC[C@@H](C)O2	-2	-5	.	1	.
O=C(/C=C/c1ccco1)Nc1cc(Cl)ccc1C(=O)O	.	-10	21	.	18
O=C1NC(c2ccccc2)=N/C1=C/c1ccco1	1	2	4	39*	15
COc1cccc(NC(=O)N(C)C[C@@H]2Oc3cc(C#Cc4ccccc4)ccc3S(=O)(=O)N([C@H](C)CO)C[C@H]2C)c1	19*	-5	.	-4	.
CC(NNC(=S)N1CCN(c2ccccn2)CC1)c1nccc2ccccc12 (stereo unspecified)	-2	63*	6	-3	121*
C[C@H](O)C#Cc1ccc([C@H]2[C@H]3CN(CC4CC4)CCCCN3[C@H]2CO)cc1	16*	-4	.	5	.
COc1ccccc1NC1=C(NC(C)=O)C(=O)c2ccccc2C1=O	-2	-4	31	11	-10
CCn1nc(C(=O)NNS(=O)(=O)c2ccc(C)cc2)c2ccccc2c1=O	-2	68*	-1	-1	-8
Cc1c(NC(=S)N/N=C/c2ccc([N+](=O)[O-])cc2O)c(=O)n(-c2ccccc2)n1C	.	61*	-24	-1	-10
Cc1ccc(S(=O)(=O)N(C)C[C@H]2OCCCC[C@H](C)Oc3ccc(NC(=O)c4ccccc4)cc3C(=O)N([C@@H](C)CO)C[C@H]2C)cc1	6	13	.	-3	.
Cc1cccc(COC[C@H](Cc2ccccc2)N2CCN(C(=O)c3cc(Cl)cc(Cl)c3)CCC2=O)c1	41*	.	.	-2	.
COCC#Cc1ccc2c(c1)O[C@H](CN(C)S(=O)(=O)c1cccc(F)c1)[C@@H](C)CN([C@H](C)CO)S2(=O)=O	14	5	.	-2	.
COc1ccc(C(=O)/C=C/c2ccccc2)c(O)c1	.	-20	.	-3	23
Cc1c(N=NC2=C(O)CCCC2=O)c(=O)n(-c2ccccc2)n1C	26*	63*	0	17	-11
O=C(CSc1cccc2cccnc12)Nc1cccc(S(=O)(=O)N2CCOCC2)c1	-3	26*	1	-2	5
CCC(=O)N1CC2(CN(Cc3ccccc3Cl)C2)c2c([nH]c3cc(OC)ccc23)[C@H]1CO	-2	.	.	0	.
CC1(Oc2cnc(Cl)c3ccccc23)CCN(Cc2ccc(OC(F)(F)F)cc2)C1 (stereo unspecified)	3	.	6	46*	.
C[C@@H]1CCCCO[C@@H](CN(C)C)[C@@H](C)CN([C@@H](C)CO)C(=O)c2cc(NC(=O)C3CCCCC3)ccc2O1	-2	-11	.	0	.
CC(=O)c1cc(N2CCOCC2)ccc1[N+](=O)[O-]	15*	.	1	-1	-2
CC(C)CC#Cc1ccc2c(c1)O[C@@H](CN(C)CC1CCOCC1)[C@H](C)CN([C@H](C)CO)S2(=O)=O	17*	6	.	3	.
C[C@@H]1CCCCO[C@@H](CN(C)C(=O)Nc2ccc(C(F)(F)F)cc2)[C@H](C)CN([C@H](C)CO)C(=O)c2cc(NS(=O)(=O)c3ccc(F)cc3)ccc2O1	0	0	.	-2	.
SMILES	SIRT5 inh	ARNT TACC3 PPI	NSD2 inh	Casp6 inh	PfHsp90 yeast 2
COc1ccc(S(=O)(=O)N(C)C[C@@H]2OCCCC[C@H](C)Oc3ccc(NS(=O)(=O)c4ccccc4)cc3C(=O)N([C@@H](C)CO)C[C@@H]2C)cc1	6	8	.	1	.
CCCC#Cc1cnc2c(c1)C(=O)N([C@@H](C)CO)C[C@@H](C)[C@@H](CN(C)C(=O)CN1CCOCC1)O2	-7	.	.	.	.
CO[C@H]1CN(C)C(=O)c2cc(NC(=O)CC(F)(F)F)ccc2OC[C@@H](C)N(C(=O)C2CCCCC2)C[C@@H]1C	28*	.	.	-2	.
Cc1[nH]n(-c2ccccc2)c(=O)c1/C=N\NC(=O)C1COc2ccccc2O1 (stereo unspecified)	.	61*	-2	.	8
C[C@@H]1CCCCO[C@@H](CN(C)C(=O)Nc2ccccc2)[C@@H](C)CN([C@H](C)CO)C(=O)c2cc(NS(=O)(=O)c3cn(C)cn3)ccc2O1	-4	-10	.	1	.
Cc1cc2nc3s/c(=C/c4ccc(-c5ccccc5C(=O)O)o4)c(=O)n3c2cc1C	-4	-1	23	36*	-9
NS(=O)(=O)c1ccc(N=Nc2ccc(O)c3ncccc23)cc1	3	.	5	51*	40
COC(=O)c1ccc(CNC(=O)COC(=O)c2ccccc2-c2ccccc2)cc1	0	-2	2	59*	-42
C=CCNc1nc2c3ccccc3n(C(C)=O)c2s1	.	+	4	.	-4
O=S(=O)(c1ccccc1)N1CCCCN2[C@H](CO)[C@H](c3ccc(C#CC4CCCC4)cc3)[C@@H]2C1	6	-17	.	-1	.
Oc1c(CN2CCOCC2)cc(CN2CCOCC2)c(O)c1O	.	13*	12	-6	22
Cc1ccsc1/C=N/NC(=S)NCCc1ccccc1	16*	4	3	-3	-7
Cc1ccc(S(=O)(=O)N(C)C[C@H]2Oc3c(NS(=O)(=O)c4ccc(Cl)cc4)cccc3C(=O)N([C@H](C)CO)C[C@H]2C)cc1	-3	.	.	1	.
CC1CCCC(NC(=O)COC(=O)c2ccc([N+](=O)[O-])s2)C1C (stereo unspecified)	-3	-10	34	57*	3
C[C@H](CO)N1C[C@H](C)[C@H](CN(C)S(=O)(=O)c2ccc(F)cc2)Oc2cc(C3=CCCCC3)ccc2S1(=O)=O	32*	-2	.	-3	.
O=C(Nn1cc(C(=O)Nc2ccccc2F)c2ccccc2c1=O)c1cnccn1	-2	60*	1	-1	3
COCC#Cc1ccc([C@H]2[C@@H](CO)N3C(=O)CN(C(=O)c4ccncc4)C[C@H]23)cc1	5	.	.	-1	.
CC(Sc1nncs1)C(=O)Nc1ccc2c(c1)OCO2 (stereo unspecified)	-2	-31	-4	-1	22
C[C@@H]1CN([C@@H](C)CO)C(=O)Cc2cc(NC(=O)NC3CCCCC3)ccc2O[C@@H]1CN(C)S(=O)(=O)c1cn(C)cn1	0	-16	.	2	.
O=C(C[C@H]1CC[C@@H]2[C@H](COC[C@H](O)CN2C(=O)Nc2ccc(F)cc2)O1)NCCc1ccccc1	7	7	.	1	.
C[C@H]1CN([C@@H](C)CO)C(=O)c2cc(NC(=O)Nc3ccc(C(F)(F)F)cc3)ccc2O[C@H]1CN(C)S(=O)(=O)c1ccc(Cl)cc1	23*	-3	.	-1	.
CC12CCC(=O)N1C(C(=O)Nc1nc(-c3ccc(F)c(F)c3)cs1)CS2 (stereo unspecified)	15*	2	9	7	3
O=C(N/N=C/c1cccc2cccnc12)c1ccccc1O	2	72*	3	-5	-4
C[C@H]1CN([C@@H](C)CO)C(=O)c2cc(NC(=O)Cc3ccccc3)ccc2O[C@H]1CN(C)Cc1ccc(C(=O)O)cc1	-3	-17	.	1	.
C[C@H]1CN([C@@H](C)CO)C(=O)c2cccc(NC(=O)c3cnccn3)c2O[C@H]1CN(C)C(=O)Nc1ccc(C(F)(F)F)cc1	-3	-1	.	0	.
COC(=O)[C@H]1[C@H](CO)[C@H]2Cn3c(ccc(C4=CCCC4)c3=O)[C@H]2N1C(=O)C1CCC1	-12	-7	.	0	.
C[C@@H]1CCCCO[C@H](CN(C)C(=O)Nc2ccc3c(c2)OCO3)[C@H](C)CN([C@H](C)CO)C(=O)c2cc(NS(=O)(=O)c3cn(C)cn3)ccc2O1	2	5	.	-1	.

High-throughput results from PubChem BioAssay.
